Among the data in PubChem BioAssay (NCI) are growth values, retold here.

Compounds without any hit were thinned out: in the full panel of roughly 83,000, 20% have a hit.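 For each line, cells grew in 96-well plates with the test compound present at a single concentration for 48 hours.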 A number with no mark means an inactive call. Activity calls are given as the source filed them. Rule for the calls: active = growth percent below 10; inactive = the rest.

The subject of this experiment is MDA-MB-468 breast. The experiment can be described thus: NCI-60 one-dose screen, 48 h (100 = growth as untreated, 0 = no growth, -100 = all killed). The conditions noted are these: 10 µM unless noted.
In the case of `c1ccc2c(c1)nc(-n1ccnc1)c1nc3ccccc3n12`, the growth was 76%.

Consider `Cc1ccc(-c2csc(/N=C3\C(=O)Nc4ccccc43)n2)cc1`, for which the growth was -12.5% (active).

In the case of `O=C(CCCCCCN1CC(=O)N2[C@@H](c3ccccc3)c3[nH]c4ccccc4c3C[C@H]2C1=O)NO`, the growth is 53.7%.

As to `Nc1ncccc1O`, the growth was 74%.

Regarding `COC(=O)c1c2c(c(C)[n+]([O-])c1C)C(=O)C=C(NCc1ccc(Cl)cc1)C2=O`, the growth is -67% (active).

Turning to `c1ccc(CNc2ccc3nc(CCC4CCCCC4)[nH]c3c2)cc1`, the growth was 43%.

Take `COc1cc(/C=C2/C(=O)Nc3ccc(Cl)cc32)ccc1OCc1ccc(Cl)cc1`: the growth was 87.2%.

On to `COc1ccc2cc(C3=CC(=O)CCC3)ccc2c1`, for which the growth is 100%.

Turning to `Cc1ccc(NC(=O)Nc2ccc(Nc3ncnc4sc5c(c34)CCOC5)cc2)cc1Cl`, the growth was 102%.

As for `C=C1C(=O)O[C@@H]2C3C(=C(C)CC[C@@H]12)CC1O[C@]13C` (stereo not given in full), the growth is 19.3% [6.75 µM].

As for `CCCc1c(C)nc2scc(-c3ccc(Cl)cc3)n2c1=O`, the growth was 97.9%.

As for `c1ccc2nc(Cn3cc[n+](Cc4ccc5ccccc5n4)c3)ccc2c1`, the growth was 1.53% (active).

On to `COc1cc(/C=C2\C(=O)N(Cc3ccc(Cl)cc3)c3ccccc32)cc(OC)c1OC`, for which the growth was -18.3% (active).

Regarding `O=[N+]([O-])c1ccc(S(=O)(=O)N2CCN(c3ccnc4cc(Cl)ccc34)CC2)c([N+](=O)[O-])c1`, the growth was 82.7%.

As for `Nc1ncc(-c2cnn(C3CCNCC3)c2)cc1-c1nc2ccccc2o1`, the growth is -29.1% (active).
